Screens (PubChem BioAssay)
aSyn rescue: inhibitors of alpha-synuclein toxicity in yeast; Yeast expressing alpha-synuclein, growth rescue, BacTiter-Glo, 24 h; 370,000 tested, 0.14% active; Potency, µM (highest dose often 46.1 µM), usual class: activators; AID 652106; also: nearly all actives have a fitted effect of over 65% in size
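Screening used galactose-induced yeast with toxic alpha-synuclein levels, exposed to compound for 24 hr at 30 deg C. Cell growth, read with BacTiter-Glo luminescence, gave the measured signal.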
TDP-43 yeast inh: rescues yeast growth from TDP-43 toxicity; TDP-43 expressing yeast growth rescue, BacTiter-Glo, 24 h; Potency, µM (highest dose often 46.1 µM), most hits filed as activators; 410,000 tested, 1.8% active; AID 652104; also: nearly all actives have a fitted effect of over 50% in size
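In this qHTS, compounds that restore growth of yeast expressing TDP-43 appear as activators. Cells (OD600=0.02, galactose medium, raffinose-pregrown) are incubated with compound 24 hr at 30 deg C and growth is quantified by BacTiter-Glo.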
Abeta yeast res: restores growth of yeast expressing A-beta42 peptide; yeast expressing A-beta42, growth rescue, OD600, 48 h; response scale: 0% DMSO, 100% iron-clioquinol control; AID 1347071; Potency, µM (series often up to 46.1 µM), actives largely listed as activators; 410,000 tested, 0.063% active; also: nearly all actives have a fitted effect of over 55% in size
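Yeast growth medium received pinned compounds, then yeast cells expressing toxic A-beta were added; plates incubated at 30 C for 48 hr. Growth read as absorbance at 600 nm, normalized to DMSO and equimolar FeCl3 plus clioquinol controls.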
FUS yeast rescue: FUS proteinopathy suppression in yeast. Potency, µM (series often up to 76.6 µM), usual class: activators. 390,000 tested, 0.24% active. S. cerevisiae FUS-expressing, growth rescue, OD600, 24 h. AID 1347120; also: nearly all actives have a fitted effect of over 55% in size
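FUS-expressing yeast, raffinose-pregrown, induced in 2% galactose minimal medium at OD 0.005; compounds in a dilution series, 24hr at 30C. Growth restoration read as absorbance at 600 nm. CP55940 positive control, DMSO negative.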
Numbers stand for hits; - = inactive; ? = inconclusive; . = not tested or not shown. A selection: hits, their analogues and other compounds. The true share with any hit is near 2.1%. Calls follow the shape of the dose curve; as a rule, active = well fitted curve in the direction sought with a large enough effect; inconclusive = small, poorly fitted or top-dose-only effect, or another doubt; inactive = no such curve, though single readings can be large; an effect the other way counts as inactive or inconclusive.

SMILES	aSyn rescue	TDP-43 yeast inh	Abeta yeast res	FUS yeast rescue
COc1ccc(CN(CC#Cc2ccc(C)cc2)C(N)=NC(=O)CCc2ccccc2)c(OC)c1	.	.	.	-
Cc1ccc(OCCOc2cccc(Br)c2)c([N+](=O)[O-])n1	-	14.1µM	-	-
CC(=O)n1c(=O)c2ccccc2c(=O)n1-c1ccccc1	-	3.16µM	-	-
c1ccc(Cn2c(SC3CCCCC3)nnc2-c2cccnc2)cc1	.	.	.	-
OCCNc1ncnc2c1c(-c1ccccc1)c(-c1ccccc1)n2Cc1ccco1	12.6µM	-	-	-
COC(=O)[C@]1(CNS(=O)(=O)C2CC2)CC(=O)N(C)[C@@H]1c1ccccc1	.	.	.	-
NC(=S)Cc1ccc(Cl)cc1Cl	-	13µM	-	-
OC(c1cccc(Cl)c1)c1nc(-c2cc3ccccc3o2)cs1 (stereo unspecified)	-	35µM	-	-
Cc1ccc(Cl)cc1NC(=O)COC(=O)C1CCCC1	-	-	5.6µM	-
NCCCN(Cc1ccc(Cl)c(Cl)c1)c1ccc(Br)cn1	-	.	.	.
CCN=C1SC(C(=O)Nc2cccc(OCC)c2)CC(=O)N1CC (stereo unspecified)	-	-	-	-
O=C(COC(=O)C1CCCCC1)Nc1ccccc1OC(F)F	-	12.6µM	-	-
CC(C)(C)C(=O)NC(=S)Nc1ccc(C(F)(F)F)cc1	-	-	13µM	-
O=C(NCc1ccco1)c1ccc2c(c1)N(Cc1ccccc1)C(=O)c1ccccc1S2	.	-	-	32µM
O=C(COc1ccccc1Cl)Nc1ccc(N2CCN(C(=O)c3ccccc3)CC2)cc1	-	22.4µM	-	-
COc1c(Cl)cc(C(=O)O)cc1Cl	-	35.5µM	-	-
Cc1nn(Cc2ccc(F)cc2)c(C)c1NC(=O)c1cnn2c1NC(c1cccs1)CC2C(F)(F)F (stereo unspecified)	-	-	-	28µM
CCn1c(C)c(C)c2cc(C(=O)Nc3cccc(Cl)c3)ccc21	-	-	-	-
N/C(=N\OC(=O)c1ccco1)c1cccc([N+](=O)[O-])c1	-	?	-	-
COc1cccc(C(O)c2nc(-c3ccccc3OC)cs2)c1 (stereo unspecified)	?	22µM	-	-
N/C(=N\OC(=O)CCC1CCCC1)c1ccc(Br)cc1	-	6.31µM	-	.
CC(=O)Nc1ccc(SCc2ncc(-c3ccccc3)o2)cc1	-	-	-	-
COc1ccc(Cn2cc(CN3CCc4onc(-c5ccc(Br)cc5)c4C3=O)nn2)cc1	-	17.8µM	-	?
CC1(C(=O)Nc2cccc(OC(F)(F)F)c2)Cc2c(-c3ccc4c(c3)OCO4)ccnc2O1 (stereo unspecified)	3.55µM	-	-	-
COCc1cc(=O)[nH]c(SCCS(=O)(=O)c2ccc(C)cc2)n1	-	-	-	-
SMILES	aSyn rescue	TDP-43 yeast inh	Abeta yeast res	FUS yeast rescue
C[C@@H]1COc2cccc(F)c2S(=O)(=O)N1C	.	.	.	-
Cc1cc(C)n2nc(SCc3c(F)cccc3Cl)nc2n1	-	?	-	-
O=C(CSc1ccc(-c2ccccn2)nn1)NCc1ccccc1	-	-	-	-
COc1ccc(OC)c(NC(=O)COC(=O)c2nc(Cl)ccc2Cl)c1	-	-	-	-
CCOC(=O)[C@]12CCCC=C1N(Cc1ccc(OC)cc1)C(=O)[C@@H]2CC(=O)NCCC(C)C	.	.	.	-
O=C(C[n+]1ccccc1Br)c1ccc2c(c1)CCCC2	-	.	.	.
Clc1cccc(CNc2ccn3nc(-c4ccco4)cc3n2)c1	?	15.8µM	-	-
O=C(NCc1ccc(C(F)(F)F)cc1)c1ccc(-c2ccc(F)c(F)c2)c2ccoc12	-	-	-	-
Cc1cccc(CNC(=O)c2ccc3c(c2)N(C)CCS3)c1	-	?	-	-
COc1ccc(Cl)cc1NC(=O)CSc1cn(CC(=O)N2CCCCCC2)c2ccccc12	.	?	-	-
Cc1c(C(=O)NCc2ccccc2Cl)sc2ncnc(N(C)C3CCCCC3)c12	.	?	-	-
O=C(CCS(=O)(=O)c1ccccc1)Nc1nc(-c2ccccn2)cs1	-	-	-	-
COC(=O)C1CN(Cc2ccc(F)cc2)CCS(=O)(=O)N1Cc1cn(Cc2ccc(C)cc2)nn1 (stereo unspecified)	.	.	.	-
NC1=C(Br)C(=O)c2ncccc2C1=O	-	11µM	-	.
Clc1ccc2[nH]c(-c3ccccc3)cc2c1	-	11.2µM	?	-
Cc1ccc(NCSc2ccc(Cl)cc2)cc1	-	7.1µM	?	-
CNC(=O)C[C@@H]1CC[C@@H]2[C@H](COc3ccc(NC(=O)c4cccc(F)c4)cc3C(=O)N2C)O1	.	.	.	-
CC(C)C[C@H]1COc2cccc(F)c2S(=O)(=O)N1Cc1cn(Cc2ccc(F)cc2)nn1	.	.	.	-
Cc1ccc(C2=CC(=O)C[C@H](c3ccc4c(c3)OCO4)C2)cc1	-	12.6µM	-	-
COc1ccc(C(=O)N2c3ccccc3C=CC2C#N)cc1 (stereo unspecified)	-	-	-	-
COc1ccc(C2=NOC(Cn3nc(-c4ccccc4)cc3C(=O)NCc3cccs3)C2)cc1 (stereo unspecified)	-	-	-	31.6µM
CCCN(CCC)C(=S)NC(=O)c1ccc(-c2ccccc2)cc1	-	14.1µM	-	-
CC(=O)N1N=C(c2ccco2)CC1c1ccc(C)cc1 (stereo unspecified)	-	-	-	-
COc1ccc(/C(N)=N/OC(=O)c2cccs2)cc1OC	-	22µM	-	-
Cc1cccc(N2CCN(C(=O)c3ccc4[nH]c(C)c(C)c4c3)CC2)c1C	-	-	-	-
SMILES	aSyn rescue	TDP-43 yeast inh	Abeta yeast res	FUS yeast rescue
O=C(CSc1nc2ccccc2c(=O)[nH]1)Nc1ccc([N+](=O)[O-])cc1	-	-	-	-
Cn1nnc2c(N3CCN(Cc4ccccc4)CC3)ncnc21	-	.	.	.
CCc1ccc(-c2cc(C)no2)cc1S(=O)(=O)NCCc1ccccc1	-	13µM	-	-
Cc1ccc(OCC(=O)Nc2nc(-c3ccccn3)cs2)c(C)c1	22.4µM	?	-	-
CCCN1C(=O)CN(C2CCCCCC2)C(=O)C1c1ccc(OCC)c(OC)c1 (stereo unspecified)	.	-	-	-
Cc1ccc2c(c1)-c1c(cnn1CC(=O)N1CCN(c3ccccc3F)CC1)CO2	.	20µM	-	-
O=C(C1CCC1)N1CCc2cc(S(=O)(=O)N3CCCC3)ccc21	.	.	.	-
Cc1ccc(Nc2c3c(nc4nc(-c5cccs5)nn24)CCCC3)cc1F	.	-	-	-
Cc1ccc(-c2nn(-c3ccccc3)cc2C=C2C(=O)CC(C)(C)CC2=O)cc1	-	-	-	-
O=c1oc2ccccc2c2oc3cc(O)c(O)cc3c12	-	-	-	8.9µM
COc1ccc(S[C@]2(C(=O)NCCc3ccccc3)CC(=O)N[C@@H]2c2ccc(OC)cc2)cc1	.	.	.	-
CC(=O)N1CCc2c(sc3c2c(=O)n(CCc2ccccc2)c(=O)n3Cc2ccccc2C)C1	.	35.5µM	-	?
